The source of these data is PubChem BioAssay.

Inconclusive results are not listed. Calls of active or inactive are those of the source. Rule as the data show it: active = fluorescence slope change above about 50%; inconclusive = mostly about 31% to 49%; inactive = weaker than that.

Experiment [1] is described as follows: polyglutamine aggregate formation blockers (AID 1604). Conditions: polyglutamine-induced protein aggregation inhibition assay; stronger effect = higher value; tested at 2.5 µM.
A short description of experiment [2]: rescue of PC12 cells from polyQ htt toxicity – LDH release (AID 1610). Conditions: PC12 mutant huntingtin toxicity, final LDH at 4 uM, stronger effect = lower value. For orientation: Release of lactate dehydrogenase indicates damage to the cell membrane.
The nature of experiment [3]: glutamate transport activators, MN-1 cells, MN-1 cell line (AID 1612).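 Also: tested at 1 µM final; 0% = mean of DMSO vehicle wells on each plate; positive means more glutamate uptake than control and negative means less.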 Conditions: MN-1 motor neuron cells, stronger effect = higher value.
A short description of experiment [4]: GFP-Q80 aggregate reduction, neuronal-like cells, cell-based, NGF-treated PC12, GFPQ80 (AID 1614).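 Also: lower means fewer inclusions and 0 means no inclusions at all.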 Conditions: PC12 NGF-treated GFP-polyQ80 inclusion reduction.
Experiment [5] can be described thus: 75Q-TubH aggregate inhibition, S. cerevisiae, yeast (AID 1616). Conditions: S. cerevisiae 75Q-TubH polyglutamine aggregation suppression; stronger effect = higher value.
Experiment [6] deals with ATP-dependent translocase ABCB1 (Homo sapiens) (UniProt P08183). Briefly: P-glycoprotein substrate transport blockade – cell-based (AID 377). Conditions: MDR1-expressing cells, fluorescent substrate accumulation slope; stronger effect = higher value; concentration not given here.
Chain of ATP-dependent translocase ABCB1 (Homo sapiens) (P08183 whole entry, looked up): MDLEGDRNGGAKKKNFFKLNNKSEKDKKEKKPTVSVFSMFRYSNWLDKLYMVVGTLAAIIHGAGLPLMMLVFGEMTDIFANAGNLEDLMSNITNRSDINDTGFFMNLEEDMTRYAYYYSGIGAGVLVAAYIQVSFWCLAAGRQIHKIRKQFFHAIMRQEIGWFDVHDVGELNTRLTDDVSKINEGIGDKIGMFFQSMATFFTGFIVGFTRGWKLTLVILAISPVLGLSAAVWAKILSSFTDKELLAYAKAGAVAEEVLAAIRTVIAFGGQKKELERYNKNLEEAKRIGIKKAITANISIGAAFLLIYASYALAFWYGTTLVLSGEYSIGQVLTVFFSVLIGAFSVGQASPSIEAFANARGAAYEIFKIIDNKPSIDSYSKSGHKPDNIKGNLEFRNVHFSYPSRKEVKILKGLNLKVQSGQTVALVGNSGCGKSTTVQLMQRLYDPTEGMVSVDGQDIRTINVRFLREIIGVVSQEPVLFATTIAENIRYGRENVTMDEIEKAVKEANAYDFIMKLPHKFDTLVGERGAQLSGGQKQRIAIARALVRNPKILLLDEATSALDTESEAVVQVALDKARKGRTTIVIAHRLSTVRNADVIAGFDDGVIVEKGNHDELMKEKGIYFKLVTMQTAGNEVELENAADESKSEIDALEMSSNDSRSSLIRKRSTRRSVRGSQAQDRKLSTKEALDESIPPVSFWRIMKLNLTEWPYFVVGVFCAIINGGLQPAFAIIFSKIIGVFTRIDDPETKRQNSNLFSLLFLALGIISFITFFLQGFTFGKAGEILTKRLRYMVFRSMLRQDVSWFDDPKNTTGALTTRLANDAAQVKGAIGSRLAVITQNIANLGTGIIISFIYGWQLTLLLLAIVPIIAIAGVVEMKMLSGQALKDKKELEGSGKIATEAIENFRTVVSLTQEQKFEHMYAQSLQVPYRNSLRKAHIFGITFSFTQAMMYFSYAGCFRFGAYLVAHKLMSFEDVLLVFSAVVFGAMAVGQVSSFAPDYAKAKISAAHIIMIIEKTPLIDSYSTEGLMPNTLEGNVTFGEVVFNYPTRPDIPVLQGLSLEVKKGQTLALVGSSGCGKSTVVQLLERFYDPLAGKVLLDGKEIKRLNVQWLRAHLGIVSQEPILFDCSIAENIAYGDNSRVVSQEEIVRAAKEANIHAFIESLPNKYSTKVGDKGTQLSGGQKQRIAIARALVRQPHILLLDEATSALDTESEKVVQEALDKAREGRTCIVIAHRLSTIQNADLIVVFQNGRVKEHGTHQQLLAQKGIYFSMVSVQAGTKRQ

`CC[C@H]1OC(=O)[C@H](C)[C@@H](O[C@H]2C[C@@](C)(OC)[C@@H](O)[C@H](C)O2)[C@H](C)[C@@H](O[C@@H]2O[C@H](C)C[C@H](N(C)C)[C@H]2O)[C@](C)(O)C[C@@H](C)CN(C)[C@H](C)[C@@H](O)[C@]1(C)O` returned an inhibition of aggregation in experiment [1] of 65.2%. In experiment [2], this compound returned a normalised LDH release of 0.795. For the same compound, the glutamate uptake change in experiment [3] turned out to be 5.3%. The inclusion score in experiment [4] came out at 3. Further, the aggregation suppression score in experiment [5] was 0.581.

Turning to `CCN(CC)CC#CCOC(=O)C(O)(c1ccccc1)C1CCCCC1` (stereo not given), the fluorescence slope change in experiment [6] was 225% (active).

`CC(Cc1ccc(O)c(O)c1)(NN)C(=O)O` (stereo not given) came in with an inhibition of aggregation in experiment [1] of 15.6%. The glutamate uptake change in experiment [3] worked out at 6.68%. For the same compound, in experiment [4], the inclusion score amounted to 2. In experiment [5], the aggregation suppression score came out at 1.15.

`CC(C)(S)C(N)C(=O)O` (stereo not given): the inhibition of aggregation in experiment [1] stood at 94.4%. In addition, the glutamate uptake change in experiment [3] was -17.3%. Besides, the inclusion score in experiment [4] was determined as 2. The same compound displayed an aggregation suppression score in experiment [5] of 1.65.

With `O=C(c1ccc(OCCN2CCCCC2)cc1)c1c(-c2ccc(O)cc2)sc2cc(O)ccc12`, the fluorescence slope change in experiment [6] is 82.4% (active).
